Results: the supplement of paper PMC11732987, “Enantioselective OTUD7B fragment discovery through chemoproteomics screening and high-throughput optimisation” (Communications Chemistry, 2025)

What was measured:
Experiment in all cases: log2 ratio of Biotin-Ahx-Ub-VS probe labelling (fragment/DMSO); higher = less target engagement (more negative = stronger competition), active = hit call of the paper (q ≤ 0.05, log2 ratio ≤ -1)
Settings in all cases: compound concentration: 200 uM; treatment time: 3 h
USP34 = USP34 (UniProt Q70CQ2)
Sequence of USP34 (Q70CQ2 whole entry, the tested form may be a part): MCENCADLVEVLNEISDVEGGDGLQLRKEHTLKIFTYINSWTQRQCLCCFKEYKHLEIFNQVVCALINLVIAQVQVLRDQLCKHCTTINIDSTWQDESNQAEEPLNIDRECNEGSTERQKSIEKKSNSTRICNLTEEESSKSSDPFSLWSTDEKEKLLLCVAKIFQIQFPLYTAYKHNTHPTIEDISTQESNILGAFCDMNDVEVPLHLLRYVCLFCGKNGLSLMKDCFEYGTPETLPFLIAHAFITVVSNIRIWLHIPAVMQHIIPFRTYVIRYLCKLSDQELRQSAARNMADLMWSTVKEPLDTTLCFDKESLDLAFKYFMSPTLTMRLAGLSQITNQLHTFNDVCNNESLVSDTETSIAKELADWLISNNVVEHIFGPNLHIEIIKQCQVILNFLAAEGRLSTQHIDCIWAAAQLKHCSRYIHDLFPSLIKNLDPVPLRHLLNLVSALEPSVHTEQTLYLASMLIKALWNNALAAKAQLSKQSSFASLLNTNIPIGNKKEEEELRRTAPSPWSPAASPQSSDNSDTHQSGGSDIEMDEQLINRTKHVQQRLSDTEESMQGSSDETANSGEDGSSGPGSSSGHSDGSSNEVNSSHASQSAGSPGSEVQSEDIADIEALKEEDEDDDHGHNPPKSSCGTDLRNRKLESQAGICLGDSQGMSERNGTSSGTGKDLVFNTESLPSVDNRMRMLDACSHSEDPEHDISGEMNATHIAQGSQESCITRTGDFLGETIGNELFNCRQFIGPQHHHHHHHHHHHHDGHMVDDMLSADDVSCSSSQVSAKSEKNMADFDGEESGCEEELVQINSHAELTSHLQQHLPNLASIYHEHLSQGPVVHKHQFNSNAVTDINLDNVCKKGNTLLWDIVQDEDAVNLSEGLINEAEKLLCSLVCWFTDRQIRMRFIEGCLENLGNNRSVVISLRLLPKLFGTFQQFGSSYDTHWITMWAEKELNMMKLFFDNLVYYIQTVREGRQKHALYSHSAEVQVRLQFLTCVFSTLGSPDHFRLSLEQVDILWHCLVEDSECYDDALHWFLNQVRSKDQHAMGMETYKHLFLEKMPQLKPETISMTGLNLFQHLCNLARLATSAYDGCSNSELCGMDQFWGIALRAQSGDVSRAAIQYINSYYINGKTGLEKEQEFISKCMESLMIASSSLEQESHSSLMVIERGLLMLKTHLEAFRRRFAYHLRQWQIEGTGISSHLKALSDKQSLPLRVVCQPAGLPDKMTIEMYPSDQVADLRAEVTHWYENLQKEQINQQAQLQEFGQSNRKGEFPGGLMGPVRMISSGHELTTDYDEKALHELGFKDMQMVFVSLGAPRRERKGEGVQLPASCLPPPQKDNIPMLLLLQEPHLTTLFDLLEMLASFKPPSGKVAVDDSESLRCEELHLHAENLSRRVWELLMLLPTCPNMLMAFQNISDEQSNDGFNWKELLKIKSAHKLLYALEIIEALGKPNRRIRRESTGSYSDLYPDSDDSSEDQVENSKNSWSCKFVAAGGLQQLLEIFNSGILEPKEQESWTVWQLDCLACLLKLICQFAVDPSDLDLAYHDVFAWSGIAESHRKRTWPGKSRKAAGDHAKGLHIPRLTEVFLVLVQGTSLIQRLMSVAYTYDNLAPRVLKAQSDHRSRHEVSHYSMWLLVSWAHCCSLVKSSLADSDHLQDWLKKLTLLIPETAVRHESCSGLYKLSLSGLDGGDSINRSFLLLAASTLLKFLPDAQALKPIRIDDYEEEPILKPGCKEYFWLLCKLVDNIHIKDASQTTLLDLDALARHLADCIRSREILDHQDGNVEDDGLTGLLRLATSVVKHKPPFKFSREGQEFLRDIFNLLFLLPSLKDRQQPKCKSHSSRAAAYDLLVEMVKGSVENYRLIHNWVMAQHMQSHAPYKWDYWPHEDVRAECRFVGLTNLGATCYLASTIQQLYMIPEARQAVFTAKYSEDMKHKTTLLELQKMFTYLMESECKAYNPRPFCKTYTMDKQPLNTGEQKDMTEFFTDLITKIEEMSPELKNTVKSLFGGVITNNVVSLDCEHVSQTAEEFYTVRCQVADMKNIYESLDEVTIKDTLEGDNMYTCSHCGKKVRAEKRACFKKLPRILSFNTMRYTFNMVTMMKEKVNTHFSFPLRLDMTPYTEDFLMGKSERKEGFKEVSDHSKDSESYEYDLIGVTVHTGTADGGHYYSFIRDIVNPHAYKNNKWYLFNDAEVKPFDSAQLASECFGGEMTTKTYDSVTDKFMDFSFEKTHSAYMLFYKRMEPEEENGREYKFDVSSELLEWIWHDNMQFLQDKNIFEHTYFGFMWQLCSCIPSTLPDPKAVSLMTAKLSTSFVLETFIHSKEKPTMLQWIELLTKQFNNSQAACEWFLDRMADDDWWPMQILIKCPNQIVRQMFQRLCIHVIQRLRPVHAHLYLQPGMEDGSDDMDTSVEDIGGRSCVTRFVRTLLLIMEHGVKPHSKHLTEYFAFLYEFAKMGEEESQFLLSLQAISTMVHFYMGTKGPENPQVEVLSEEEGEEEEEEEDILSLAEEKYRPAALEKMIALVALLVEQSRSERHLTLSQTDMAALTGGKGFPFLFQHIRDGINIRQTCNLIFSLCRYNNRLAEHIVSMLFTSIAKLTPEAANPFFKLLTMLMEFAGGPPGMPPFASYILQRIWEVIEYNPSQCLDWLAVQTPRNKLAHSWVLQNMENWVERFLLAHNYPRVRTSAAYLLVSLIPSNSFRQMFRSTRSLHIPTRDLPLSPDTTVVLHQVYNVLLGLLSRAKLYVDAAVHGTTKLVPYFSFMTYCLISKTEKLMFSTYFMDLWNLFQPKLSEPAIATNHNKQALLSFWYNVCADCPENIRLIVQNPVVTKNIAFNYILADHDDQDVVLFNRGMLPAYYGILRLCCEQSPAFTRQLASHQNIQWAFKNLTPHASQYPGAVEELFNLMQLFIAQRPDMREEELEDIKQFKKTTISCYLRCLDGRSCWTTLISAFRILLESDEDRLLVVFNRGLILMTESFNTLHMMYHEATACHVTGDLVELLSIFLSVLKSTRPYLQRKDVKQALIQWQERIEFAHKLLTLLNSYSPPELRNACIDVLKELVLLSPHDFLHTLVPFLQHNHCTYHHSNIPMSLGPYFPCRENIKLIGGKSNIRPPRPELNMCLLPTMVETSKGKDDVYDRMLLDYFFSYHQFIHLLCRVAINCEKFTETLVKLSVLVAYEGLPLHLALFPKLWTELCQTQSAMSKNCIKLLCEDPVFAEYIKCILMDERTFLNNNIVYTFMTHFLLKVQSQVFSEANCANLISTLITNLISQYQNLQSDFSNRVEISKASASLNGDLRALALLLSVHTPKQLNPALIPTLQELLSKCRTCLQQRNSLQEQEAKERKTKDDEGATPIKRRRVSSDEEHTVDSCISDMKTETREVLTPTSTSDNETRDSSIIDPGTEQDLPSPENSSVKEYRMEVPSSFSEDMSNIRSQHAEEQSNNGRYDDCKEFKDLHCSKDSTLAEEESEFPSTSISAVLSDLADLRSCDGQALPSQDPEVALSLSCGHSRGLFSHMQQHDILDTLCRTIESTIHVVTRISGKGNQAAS
Summary of the method: (§1)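 Labelled DUBs from HEK293T lysate were NeutrAvidin-enriched, digested with LysC and trypsin, and run by diaPASEF LC-MS/MS. Before that, each 495 µg sample in Tris/CHAPS/IGEPAL buffer with protease inhibitors was treated in triplicate with fragment at 200 µM or vehicle for 3 h, then with Biotin-Ahx-Ub-VS at 0.5 µM final for 1 h. Values are average log2 ratios of fragment over vehicle by unpaired t-test, based on global-median-normalised Spectronaut label-free quantities from proteins with ≥2 unique peptides.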

USP36 = molecular target: T1, USP36 (UniProt Q9P275)
T1 sequence (whole entry): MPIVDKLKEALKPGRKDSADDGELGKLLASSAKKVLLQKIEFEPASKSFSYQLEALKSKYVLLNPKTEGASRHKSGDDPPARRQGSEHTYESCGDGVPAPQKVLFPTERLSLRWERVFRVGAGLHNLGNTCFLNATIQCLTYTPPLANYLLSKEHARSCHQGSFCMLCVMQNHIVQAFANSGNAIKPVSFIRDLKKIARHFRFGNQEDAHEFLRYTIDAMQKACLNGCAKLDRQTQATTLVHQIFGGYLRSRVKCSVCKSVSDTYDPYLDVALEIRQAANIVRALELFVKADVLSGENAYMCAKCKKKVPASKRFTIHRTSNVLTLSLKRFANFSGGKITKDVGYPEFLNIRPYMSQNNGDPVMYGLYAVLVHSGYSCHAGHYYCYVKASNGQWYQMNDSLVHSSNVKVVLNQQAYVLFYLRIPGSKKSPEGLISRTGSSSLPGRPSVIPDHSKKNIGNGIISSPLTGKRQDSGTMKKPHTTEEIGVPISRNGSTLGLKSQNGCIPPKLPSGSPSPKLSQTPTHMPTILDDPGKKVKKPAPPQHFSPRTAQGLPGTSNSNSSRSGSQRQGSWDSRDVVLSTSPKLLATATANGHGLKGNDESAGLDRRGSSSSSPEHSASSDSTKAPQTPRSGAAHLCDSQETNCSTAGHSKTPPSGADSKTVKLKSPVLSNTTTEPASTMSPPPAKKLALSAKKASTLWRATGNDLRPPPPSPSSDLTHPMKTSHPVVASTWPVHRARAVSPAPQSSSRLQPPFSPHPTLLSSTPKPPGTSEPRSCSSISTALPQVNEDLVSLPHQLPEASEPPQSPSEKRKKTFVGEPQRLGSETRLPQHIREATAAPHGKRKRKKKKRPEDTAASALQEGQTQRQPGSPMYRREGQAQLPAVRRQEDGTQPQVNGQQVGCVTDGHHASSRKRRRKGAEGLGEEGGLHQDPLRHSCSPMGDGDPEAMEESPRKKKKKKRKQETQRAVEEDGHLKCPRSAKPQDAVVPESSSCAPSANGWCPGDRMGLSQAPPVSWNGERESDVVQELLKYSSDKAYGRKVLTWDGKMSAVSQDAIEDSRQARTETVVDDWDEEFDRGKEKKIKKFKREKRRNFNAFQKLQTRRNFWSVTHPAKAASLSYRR
Summary of the method: as §1

USP38 = molecular target: T2, USP38 (UniProt Q8NB14)
T2 sequence (whole entry): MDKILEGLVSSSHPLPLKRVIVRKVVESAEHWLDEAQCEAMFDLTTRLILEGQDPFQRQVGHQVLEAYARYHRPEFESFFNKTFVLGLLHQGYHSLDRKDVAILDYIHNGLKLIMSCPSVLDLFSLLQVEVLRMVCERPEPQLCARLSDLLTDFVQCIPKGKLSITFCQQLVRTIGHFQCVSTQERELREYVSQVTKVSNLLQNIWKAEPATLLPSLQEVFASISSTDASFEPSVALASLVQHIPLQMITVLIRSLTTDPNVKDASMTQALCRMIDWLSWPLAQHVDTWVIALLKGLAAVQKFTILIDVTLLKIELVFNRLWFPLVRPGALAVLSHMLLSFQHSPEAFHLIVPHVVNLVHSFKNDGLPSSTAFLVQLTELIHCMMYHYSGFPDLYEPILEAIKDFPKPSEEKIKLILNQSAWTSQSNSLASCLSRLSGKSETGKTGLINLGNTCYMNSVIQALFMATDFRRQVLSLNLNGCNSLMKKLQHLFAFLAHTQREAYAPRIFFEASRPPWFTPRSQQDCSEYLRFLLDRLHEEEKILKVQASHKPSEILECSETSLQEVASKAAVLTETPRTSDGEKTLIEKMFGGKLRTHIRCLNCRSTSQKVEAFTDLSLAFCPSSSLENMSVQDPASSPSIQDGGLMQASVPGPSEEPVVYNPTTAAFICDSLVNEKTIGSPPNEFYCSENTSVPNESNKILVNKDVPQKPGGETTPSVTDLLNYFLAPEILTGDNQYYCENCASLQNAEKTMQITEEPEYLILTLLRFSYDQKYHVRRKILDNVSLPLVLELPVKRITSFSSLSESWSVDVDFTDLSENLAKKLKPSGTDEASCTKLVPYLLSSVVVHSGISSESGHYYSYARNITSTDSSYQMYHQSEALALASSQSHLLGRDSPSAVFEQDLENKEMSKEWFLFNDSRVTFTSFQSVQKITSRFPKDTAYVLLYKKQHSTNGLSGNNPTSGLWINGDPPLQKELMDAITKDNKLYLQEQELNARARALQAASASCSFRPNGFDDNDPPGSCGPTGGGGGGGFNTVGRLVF
Summary of the method: as §1

USP39 = molecular target: T3, USP39 (UniProt Q53GS9)
T3 sequence (whole entry): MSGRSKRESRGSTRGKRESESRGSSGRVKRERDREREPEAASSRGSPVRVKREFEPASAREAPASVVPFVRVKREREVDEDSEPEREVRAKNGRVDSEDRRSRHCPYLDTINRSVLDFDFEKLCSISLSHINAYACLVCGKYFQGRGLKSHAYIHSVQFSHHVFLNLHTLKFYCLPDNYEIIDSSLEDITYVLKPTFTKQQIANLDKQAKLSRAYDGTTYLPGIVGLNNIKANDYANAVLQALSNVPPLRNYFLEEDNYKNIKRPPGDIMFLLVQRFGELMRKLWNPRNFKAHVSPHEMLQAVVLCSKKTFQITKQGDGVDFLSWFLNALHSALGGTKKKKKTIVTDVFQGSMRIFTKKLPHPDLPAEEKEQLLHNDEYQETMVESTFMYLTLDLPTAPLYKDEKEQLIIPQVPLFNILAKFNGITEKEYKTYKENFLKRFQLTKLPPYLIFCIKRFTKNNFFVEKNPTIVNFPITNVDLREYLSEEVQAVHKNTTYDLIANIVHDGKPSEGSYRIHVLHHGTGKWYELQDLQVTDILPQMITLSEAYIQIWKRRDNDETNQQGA
Summary of the method: as §1

USP4 = molecular target: T4, USP4 (UniProt Q13107)
T4 sequence (whole entry): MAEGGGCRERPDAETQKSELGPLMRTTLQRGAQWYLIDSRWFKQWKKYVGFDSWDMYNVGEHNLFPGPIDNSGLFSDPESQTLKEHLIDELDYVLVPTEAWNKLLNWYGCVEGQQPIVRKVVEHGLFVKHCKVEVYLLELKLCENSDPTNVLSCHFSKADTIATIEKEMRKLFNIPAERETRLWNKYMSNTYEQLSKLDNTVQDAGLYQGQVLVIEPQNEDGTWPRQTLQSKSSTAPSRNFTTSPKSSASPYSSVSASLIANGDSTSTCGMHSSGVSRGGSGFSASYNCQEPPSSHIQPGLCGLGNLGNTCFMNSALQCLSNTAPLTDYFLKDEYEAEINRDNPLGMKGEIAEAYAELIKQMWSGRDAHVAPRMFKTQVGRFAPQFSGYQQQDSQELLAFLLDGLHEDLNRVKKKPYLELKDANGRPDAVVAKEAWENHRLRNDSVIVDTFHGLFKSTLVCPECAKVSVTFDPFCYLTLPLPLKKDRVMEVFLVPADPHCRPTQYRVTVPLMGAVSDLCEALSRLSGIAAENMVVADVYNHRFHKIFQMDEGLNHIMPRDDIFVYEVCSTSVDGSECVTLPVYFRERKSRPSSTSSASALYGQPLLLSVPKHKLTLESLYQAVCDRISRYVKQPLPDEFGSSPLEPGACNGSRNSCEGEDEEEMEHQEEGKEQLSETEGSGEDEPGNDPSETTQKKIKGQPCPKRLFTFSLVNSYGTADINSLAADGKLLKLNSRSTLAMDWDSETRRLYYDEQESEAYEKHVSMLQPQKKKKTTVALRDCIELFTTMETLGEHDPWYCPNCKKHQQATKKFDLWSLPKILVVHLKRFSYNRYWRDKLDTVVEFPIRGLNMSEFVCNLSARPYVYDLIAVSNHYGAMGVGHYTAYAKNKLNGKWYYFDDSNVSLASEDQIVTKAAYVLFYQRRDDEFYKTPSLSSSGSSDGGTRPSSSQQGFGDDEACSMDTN
Summary of the method: as §1

Measured: log2 ratio of Biotin-Ahx-Ub-VS probe labelling

Cc1ccc(N(C(=O)CCl)C2C=CS(=O)(=O)C2)cc1 (stereo not given)
inactive: USP34 -0.0862 | USP36 -0.145 | USP38 0.105 | USP39 0.107 | USP4 0.0944
